Sampled rows, rich in hits. Any-hit rate of the full collection: about 3.5%.
FBW7 act: FBW7 E3 ligase activators, primary screen, biochemical, AlphaScreen, human. normalized activity (activation), % at 26.1 µM. 650,000 compounds, 0.13% hits. F-box/WD repeat-containing protein 7 (Homo sapiens), Q969H0. AlphaScreen FBW7–phospho-cyclin E peptide binding, activator screen; in the data active = normalized activity above about 1.9%;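 note: purified mutant Fbw7 with reduced substrate affinity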
TEAD-YAP block: TEAD-YAP interaction inhibition, primary screen, TEAD-YAP interaction inhibitor project, luminescence, HEK-TIYL cells; TEAD-Gal4/YAP UAS-luciferase luminescence; inhibition, % at 9.12 µM; 640,000 compounds, 1.4% hits; AID 1259422, 2018; in the data active = inhibition above about 32%
GPR151 activ: activators of human GPR151, primary screen, cell-based, PathHunter beta-arrestin, luminescence. PathHunter beta-arrestin GPR151 cells. activation, % at 11.2 µM. 650,000 compounds, 1% hits; in the data active = activation above about 4.9%
Target sequence (Q8TDV0 whole entry, looked up): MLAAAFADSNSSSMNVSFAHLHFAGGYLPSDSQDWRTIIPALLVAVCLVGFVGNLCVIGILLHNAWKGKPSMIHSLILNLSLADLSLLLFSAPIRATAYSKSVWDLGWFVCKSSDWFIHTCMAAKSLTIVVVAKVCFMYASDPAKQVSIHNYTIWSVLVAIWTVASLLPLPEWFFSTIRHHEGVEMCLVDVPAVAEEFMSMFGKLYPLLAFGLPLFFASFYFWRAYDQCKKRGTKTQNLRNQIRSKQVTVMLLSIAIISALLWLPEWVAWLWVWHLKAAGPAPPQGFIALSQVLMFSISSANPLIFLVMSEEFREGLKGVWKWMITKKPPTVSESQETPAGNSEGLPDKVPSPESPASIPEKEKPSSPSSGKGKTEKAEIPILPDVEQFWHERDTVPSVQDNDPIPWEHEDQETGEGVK
MITF primary: MITF inhibitors, primary screen, biochemical, AlphaScreen, human. Microphthalmia-associated transcription factor (Homo sapiens), O75030. AlphaScreen MITF homodimerization, bead proximity signal. inhibition, % at 2.6 µM. 650,000 compounds, 0.91% hits; in the data active = inhibition above about 50%
Hits are given with their value; - = inactive.

SMILES	FBW7 act	TEAD-YAP block	GPR151 activ	MITF primary
Cc1ccc(-c2csc(NC(=O)c3ccccc3F)n2)cc1	-	-	-	-
COc1cc2nc(-c3ccc(C(=O)NC4CC4)cc3)nc(Nc3ccc(Oc4ccccc4)cc3)c2cc1OC	3.7	35	-	-
Cc1cc(-c2cccc3cnc(Nc4ccc(-n5cnc(C)n5)cc4)nc23)ccn1	-	62	-	-
COCCNC(=O)c1ccc2cncc(-c3ccsc3)c2n1	-	78	-	-
O=C(/C=C/c1ccccc1)c1c(O)c2ccccc2[nH]c1=O	-	-	-	-
Cc1csnc1NC(=O)c1c(N)nc2c(c1C(F)(F)F)OC1=C(CCCC1)O2	-	79.2	-	-
O=C(CCC(F)(F)F)N1CCC[C@@H]2CN(Cc3ccc(F)cc3)CC[C@H]21	-	-	-	-
COc1ccc(S(=O)(=O)N2CCN(c3cc(-n4cccn4)ncn3)CC2)cc1C	-	33.1	-	-
N#Cc1sc(NC(=O)c2cccc(Br)c2)nc1Cl	-	64.2	-	-
COc1cccc(/C=C2\NC(=S)NC2=O)c1O	-	76	-	-
Oc1c(CN2CCN(c3cccc(C(F)(F)F)c3)CC2)cc(COCc2ccccc2)c2cccnc12	-	-	-	-
CC1CCN(S(=O)(=O)c2cccc(C(=O)Nc3ccccc3C(=O)Nc3ccccc3)c2)CC1	-	-	-	-
Cc1ccc2cc3c(nc2c1)OCC(=O)N(Cc1ccco1)C3	-	-	-	-
CCN(CC)S(=O)(=O)c1cccc(C(=O)Nc2ccc(C#N)cc2)c1	-	47	-	-
CCOc1ccc(-n2c(CSc3ncccn3)nnc2SCC(N)=O)cc1	-	-	-	-
O=C(COc1ccc(Br)cc1Cl)N1CCCCC1	-	-	-	-
Cn1cc(CC(=O)N2CCC(C(=O)Nc3nccs3)CC2)c2ccccc21	-	-	-	-
CCOc1ccc(OCC)c(NS(=O)(=O)c2c[nH]c(C(=O)OC)c2)c1	-	53	-	-
CN(C)CCCOc1cccc(CN2CCN(C)C(CCO)C2)c1 (stereo unspecified)	-	-	-	-
c1ccc2[nH]c(CNc3ncnc4nc(N5CCN(Cc6ccc7c(c6)OCO7)CC5)[nH]c34)nc2c1	-	53.6	-	-
COc1ccc(S(=O)(=O)N2c3ccc(C)cc3C(C)=CC2(C)C)cc1	-	62	-	-
COc1ccc(-c2c(Nc3ccc(C)c(F)c3)c(=O)c2=O)cc1	-	-	-	79
CCOc1ccc(-n2c(N)c(C(=O)Nc3ccccc3C)sc2=S)cc1	-	-	-	-
CCCOc1ccc(/C(O)=C2\C(=O)C(=O)N(c3nc(C)c(C(=O)OCC)s3)C2c2ccc(F)cc2)c(C)c1 (stereo unspecified)	-	-	-	-
O=C(Nc1ccccn1)c1ccc(-c2ccccc2)cc1	-	75	-	-
SMILES	FBW7 act	TEAD-YAP block	GPR151 activ	MITF primary
CCS(=O)(=O)C1=NN2C(=N)/C(=C\c3ccc([N+](=O)[O-])o3)C(=O)N=C2S1	-	-	-	93
CCOC(=O)c1cc(Cl)c(N)cc1OC	-	-	-	-
Cn1nnc2c(Cl)cc(Cl)cc2c1=O	-	-	-	-
Cc1ccc(N=Cc2sc3ccccc3c2O)cc1C	-	74	-	-
NC(CO)C(=O)N/N=C/c1ccc(O)c(O)c1O (stereo unspecified)	-	-	-	95.8
COc1ccc(-c2cnc3ccc(NC4CCOCC4)nn23)cn1	-	-	-	-
CCc1ccc(-c2csc(-c3cc4cccc(OC)c4oc3=O)n2)cc1	-	-	-	-
CCOc1ccc2c(c1)=C(c1sc(=S)[nH]c1O)C(=O)N=2	-	-	-	-
O=C(CSc1cn(Cc2cccc(F)c2)c2ccccc12)NCC1CCCO1 (stereo unspecified)	-	-	-	-
O=C(NCCc1ccc(F)cc1)c1ccc([N+](=O)[O-])cc1	-	-	-	-
CN(C)c1ccc(/C=N/Nc2ncnc3nc[nH]c23)cc1	-	60	-	-
Oc1c(C(c2ccccn2)N2CCCC2)cc(Cl)c2cccnc12 (stereo unspecified)	-	-	-	79
COC(=O)c1ccc(CN2CCc3nnc(C(CC(C)C)NC(C)=O)n3CC2)cc1 (stereo unspecified)	-	-	-	-
O=[N+]([O-])c1ccc(N2CCN(Cc3cccc([N+](=O)[O-])c3)CC2)cc1	-	-	-	-
CCSc1ccc(CC(=O)Nc2nc(-c3ccccc3)c(C(C)=O)s2)cc1	-	-	-	-
CN(C)C(=O)CSc1nc2ccccc2n1CC(=O)NC(C)(C)C	-	-	-	-
CCN(CC(=O)Nc1ccc(F)cc1Cl)CC(=O)NC(C)C	-	-	-	-
COc1cc(C(=O)N/N=C(C)/C=C/c2ccccc2)cc(OC)c1OC	-	64	-	-
O=[N+]([O-])c1cccc(S(=O)(=O)N2CCCC(c3nc(-c4cccs4)no3)C2)c1 (stereo unspecified)	3.0	-	-	-
Ic1ccc(Nc2nc3nonc3nc2N2CCCCC2)cc1	-	-	-	-
Cc1ccc(S(=O)(=O)N2CCCCC2CCNC(=O)C(=O)NCc2ccco2)cc1 (stereo unspecified)	-	41.5	-	-
c1ccc(Nc2nc(Nc3ccc(N4CCOCC4)cc3)c3[nH]cnc3n2)cc1	-	47	-	-
Cc1ccc(/C=N/Nc2ncnc3nc[nH]c23)cc1	-	-	-	-
CC(C)(C)OC(=O)N/N=C\c1cccc(/C=N/NC(=O)OC(C)(C)C)c1	-	65	-	-
COc1ccc2cc3c(N)nn(C(=O)c4ccco4)c3nc2c1	-	59	-	-
SMILES	FBW7 act	TEAD-YAP block	GPR151 activ	MITF primary
CC1(C)C(=O)Nc2ccccc2N1C(=O)CN1C(=O)c2ccccc2C1=O	-	-	-	-
CCOc1ccc(-c2c[n+]3c(n2Cc2ccccc2)SCCC3)cc1	-	66.8	-	-
CC(C)N1C(=O)CC(Nc2ccc(N3CCOCC3)cc2)C1=O (stereo unspecified)	-	-	-	-
CC(=O)N(C)c1ccc(NC(=O)COc2cc(C)c(Cl)c(C)c2)cc1	-	-	-	-
CC1=C(C(=O)OCc2ccc(C)cc2)C(c2ccccc2F)NC(=O)N1 (stereo unspecified)	-	-	-	-
Nc1cccc(-c2nc(Nc3ccc(N4CCOCC4)cc3)c3[nH]cnc3n2)c1	-	60	-	-
O=C(O)c1ccc(N/N=C/c2cccnc2)cc1	-	33	-	-
Cc1cccc(-n2ncc3c(Nc4ccccc4)ncnc32)c1	-	-	-	-
CC(C)(C)NC(=O)C(c1ccc(F)cc1)N(C(=O)c1csnn1)c1ccccc1F (stereo unspecified)	-	-	-	-
O=C1CCCC2=C1C(c1cc(Br)ccc1O)C1C(=O)c3ccccc3C1=N2 (stereo unspecified)	-	50	-	-
